Test results taken from PubChem BioAssay (NCATS).
Unmarked numbers belong to inactive results. Records with an inconclusive call do not appear. Where a call stands in place of a potency, no number is given. Calls of active or inactive are those of the source. Calls follow the shape of the dose curve; as a rule, active = well fitted curve in the direction sought with a large enough effect; inconclusive = small, poorly fitted or top-dose-only effect, or another doubt; inactive = no such curve, though single readings can be large; an effect the other way counts as inactive or inconclusive.

Legend:
[1] = biological target: Cytochrome P450 2C19 (Homo sapiens) (UniProt P33261); test: qHTS for inhibitors of CYP2C19 against the NCATS DSHEA and TCM libraries (AID 1919974); details: CYP2C19 enzyme inhibition, luminescence qHTS; series mostly up to 34.1 µM;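 also: luminescence from luciferin released by CYP2C19 oxidation of a pro-luciferin substrate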
Chain of Cytochrome P450 2C19 (Homo sapiens) (P33261 whole entry, looked up): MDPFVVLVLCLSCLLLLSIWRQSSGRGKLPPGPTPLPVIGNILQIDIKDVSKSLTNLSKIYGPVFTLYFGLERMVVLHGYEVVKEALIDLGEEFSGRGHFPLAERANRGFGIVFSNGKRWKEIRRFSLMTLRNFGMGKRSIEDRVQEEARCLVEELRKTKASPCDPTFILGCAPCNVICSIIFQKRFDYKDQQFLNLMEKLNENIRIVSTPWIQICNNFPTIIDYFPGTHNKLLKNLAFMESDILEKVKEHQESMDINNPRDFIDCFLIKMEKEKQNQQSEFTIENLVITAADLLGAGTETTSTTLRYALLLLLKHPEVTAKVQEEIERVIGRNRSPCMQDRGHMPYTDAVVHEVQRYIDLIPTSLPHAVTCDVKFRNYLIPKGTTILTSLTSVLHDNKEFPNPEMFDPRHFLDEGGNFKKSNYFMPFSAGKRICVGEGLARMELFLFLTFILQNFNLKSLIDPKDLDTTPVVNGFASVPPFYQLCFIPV
Method in brief: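 Luminescent P450-Glo format: compounds preincubated 15 min with enzyme and luciferin substrate, reaction run 30-45 min after NADPH regeneration solution. Intraplate controls: ketoconazole for CYP3A4 and CYP2C19, sulfaphenazole for CYP2C9.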

[2] = biological target: Glutathione peroxidase 1 (Homo sapiens) (UniProt P07203); test: Primary qHTS Assay for Inhibitors of Recombinant Selenoprotein Glutathione Peroxidase 1 (GPX1) (AID 1845191); details: recombinant GPX1, GR-coupled NADPH fluorescence, 15 min; series mostly up to 48.8 µM; also: nearly all actives have a fitted effect of over 65% in size; also: potency is read from the fitted curve at half-maximal effect
Chain of Glutathione peroxidase 1 (Homo sapiens) (P07203 whole entry, looked up): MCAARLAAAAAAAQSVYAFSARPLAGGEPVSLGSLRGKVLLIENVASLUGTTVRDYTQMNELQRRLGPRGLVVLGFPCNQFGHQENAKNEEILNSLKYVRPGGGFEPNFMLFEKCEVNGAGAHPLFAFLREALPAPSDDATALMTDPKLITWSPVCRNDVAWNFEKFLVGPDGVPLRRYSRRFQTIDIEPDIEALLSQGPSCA
Method in brief: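 Recombinant GPX1 (10 nM final) was preincubated with compound for 30 min at room temperature, then reacted with 1 mM GSH, 0.5 mM CHP, 0.5 mM NADPH and 100 nM glutathione reductase; NADPH fluorescence (340/450 nm) was read at 0 and 15 min.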

[3] = biological target: Phospholipid hydroperoxide glutathione peroxidase GPX4 (Homo sapiens) (UniProt P36969); test: Primary qHTS Assay for Inhibitors of Recombinant Selenoprotein Glutathione Peroxidase 4 (GPX4) (AID 1845192); details: recombinant GPX4, GR-coupled NADPH fluorescence, 15 min; series mostly up to 50 µM; also: nearly all actives have a fitted effect of over 65% in size
Chain of Phospholipid hydroperoxide glutathione peroxidase GPX4 (Homo sapiens) (P36969 whole entry, looked up): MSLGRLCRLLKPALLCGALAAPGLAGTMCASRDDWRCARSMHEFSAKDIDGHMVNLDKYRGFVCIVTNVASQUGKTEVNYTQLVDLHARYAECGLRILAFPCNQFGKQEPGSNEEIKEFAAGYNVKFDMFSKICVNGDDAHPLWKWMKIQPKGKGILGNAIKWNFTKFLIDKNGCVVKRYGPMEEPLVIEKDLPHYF
Method in brief: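 GR-coupled readout: 100 nM GR, 1 mM GSH, 0.5 mM NADPH; NADPH fluorescence (ex 340/em 450 nm) read at t=0 and after 15 min RT. GPX4 200 nM, preincubated 30 min with compound; substrate 0.5 mM CHP.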

[4] = biological target: Metallo-beta-lactamase type 2 (Klebsiella pneumoniae) (UniProt C7C422); test: qHTS to identify inhibitors of the New Delhi Metallo-beta-lactamase (NDM): assay validation screen against the NCATS LOPAC Collection (AID 1794843); details: NDM-1 enzyme, nitrocefin hydrolysis, absorbance 485 nm; series mostly up to 38.4 µM;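 also: nitrocefin turnover by NDM-1 measured as 485 nm absorbance at plateau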
Chain of Metallo-beta-lactamase type 2 (Klebsiella pneumoniae) (C7C422 whole entry, looked up): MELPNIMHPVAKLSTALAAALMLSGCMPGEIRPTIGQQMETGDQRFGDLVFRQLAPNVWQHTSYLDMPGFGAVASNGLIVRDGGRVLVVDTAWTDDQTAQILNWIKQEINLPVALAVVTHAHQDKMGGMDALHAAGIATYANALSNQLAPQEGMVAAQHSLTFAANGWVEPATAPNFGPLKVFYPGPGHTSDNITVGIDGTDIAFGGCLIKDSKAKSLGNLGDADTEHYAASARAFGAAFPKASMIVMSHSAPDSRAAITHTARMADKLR
Method in brief: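 Nitrocefin hydrolysis (50 uM substrate stock) by NDM-1, 2 nM final, was followed by 485 nm absorbance after compound preincubation; buffer was 50 mM HEPES pH 7.0, 1 uM ZnSO4, 0.01% Tween20.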

[5] = biological target: Luciferin 4-monooxygenase (Photinus pyralis) (UniProt P08659); test: Primary firefly luciferase (FLuc) qHTS assay for identification of artifact compounds. (AID 1845220); details: purified firefly luciferase, luminescence, 5 min; series mostly up to 54.1 µM; also: nearly all actives have a fitted effect of over 60% in size
Method in brief: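 In this counter-screen for luciferase artifacts, test compounds met substrate (10 uM each luciferin and ATP) before 10 nM enzyme started the reaction. Light output was measured 5 min later.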

[6] = Primary fluorescence-based thiol-reactive (MSTI) qHTS assay for identification of artifact compounds. (AID 1845221); details: MSTI thiol-reactivity probe, 1 h; series mostly up to 53.8 µM;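 also: thiol-reactive compounds lower the probe fluorescence signal; nearly all actives have a fitted effect of over 65% in size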
Method in brief: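 Curve-fitted percent inhibition (4-parameter Hill) derived from fluorescence, Ex 525/Em 598 nm, scaled with Acetyl-MSTI and MSTI; 1 h incubation at room temperature.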

[7] = tested on: Nanoluciferase (engineered Oplophorus gracilirostris luciferase); test: Primary Nanoluciferase (NLuc) qHTS assay for identification of artifact compounds. (AID 1845222); details: NLuc-conditioned medium, Nano-Glo luminescence, 5 min; series mostly up to 54.1 µM;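 also: NLuc secreted into diluted conditioned medium of S16 cells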
Method in brief: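 Using secreted nanoluciferase in S16 culture medium (0.22 um filtered, 1:55 dilution), compounds were preincubated 15 min at RT. Signal was generated with Nano-Glo reagent (1:100) over 5 min.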

[8] = Primary redox qHTS assay for identification of artifact compounds. (AID 1845223); details: Amplex Red/HRP redox cycling with DTT, fluorescence; series mostly up to 53.8 µM
Method in brief: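 Amplex Red (25 uM) and HRP (250 mU/mL) in HBSS, with compounds for 15 min, then 250 uM DTT for 30 min, room temperature, dark. Fluorescence 525/598 nm read; normalized to DMSO and 10 uM DA3003; Hill fit.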

CC12CCC(CC1)C(C)(C)O2
outcome [1]: inactive

O=C(O)c1ccccc1O
outcome [1]: inactive

C[C@@H]1CCN(C(=O)[C@H](CCCN=C(N)N)NS(=O)(=O)c2cccc3c2NC[C@H](C)C3)[C@@H](C(=O)O)C1
Potency [2]: inactive
Potency [3]: inactive

CN(C)CCCN1c2ccccc2CCc2ccccc21
Potency [2]: inactive
Potency [3]: inactive

O=c1cc[nH]c(=O)[nH]1
Potency [2]: inactive
Potency [3]: inactive

CNCC(O)c1ccc(O)c(O)c1 (configuration not stated)
Potency [2]: inactive
Potency [3]: inactive

CO/N=C(\C(=O)N[C@@H]1C(=O)N2C(C(=O)O)=C(CSc3nc(=O)c(O)nn3C)CS[C@H]12)c1csc(N)n1
Potency [2]: 9.04 µM (active)

CN1[C@@H]2CC(OC(=O)[C@H](CO)c3ccccc3)C[C@H]1[C@@H]1O[C@@H]12 (some centres not stated)
Potency [2]: inactive
Potency [3]: inactive

COC(=O)C1=C(C)NC(C)=C(C(=O)OC)C1c1ccccc1[N+](=O)[O-]
Potency [2]: inactive
Potency [3]: inactive

CCN(CC)C(C)CN1c2ccccc2Sc2ccccc21 (configuration not stated)
Potency [2]: inactive
Potency [3]: inactive

CC(=O)OCC(=O)[C@@]1(O)CC[C@H]2[C@@H]3CCC4=CC(=O)CC[C@]4(C)[C@H]3C(=O)C[C@@]21C
Potency [2]: inactive
Potency [3]: inactive

NS(=O)(=O)c1cc2c(cc1Cl)NC(CSCc1ccccc1)=NS2(=O)=O
Potency [2]: inactive
Potency [3]: inactive

C=Cc1c(C)c2cc3[nH]c(cc4nc(cc5nc(cc1[nH]2)C(C)=C5CCC(=O)O)C(CCC(=O)O)=C4C)c(C)c3C=C
outcome [4]: inactive
Potency [2]: inactive
Potency [3]: inactive

C[C@H](N)[C@H](O)c1cccc(O)c1
Potency [2]: inactive
Potency [3]: inactive

NCCNCCNCCN
Potency [2]: inactive
Potency [3]: inactive

O=Cc1ccccc1C=O
Potency [2]: inactive
Potency [3]: inactive

CC(C)C(=O)c1c(C(C)C)nn2ccccc12
outcome [4]: inactive
Potency [2]: inactive
Potency [3]: inactive

Oc1cn2c(n1)Nc1ccc(Cl)c(Cl)c1C2
Potency [2]: inactive
Potency [3]: inactive

CC(C)(C(=O)O)c1ccc(C(O)CCCN2CCC(C(O)(c3ccccc3)c3ccccc3)CC2)cc1 (configuration not stated)
outcome [4]: inactive
Potency [2]: inactive
Potency [3]: inactive
outcome [5]: inactive
Potency [6]: inactive
outcome [7]: inactive
outcome [8]: inactive

CC1=C(CC(=O)O)c2cc(F)ccc2/C1=C\c1ccc(S(C)(=O)=O)cc1
Potency [2]: inactive
Potency [3]: inactive

COCCOC(=O)C1=C(C)NC(C)=C(C(=O)OC/C=C/c2ccccc2)C1c1cccc([N+](=O)[O-])c1 (configuration not stated)
outcome [4]: inactive
Potency [2]: inactive
Potency [3]: inactive

C[C@@H](O)[C@H](N)C(=O)O
Potency [2]: inactive
Potency [3]: inactive

CC(C(O)c1ccc(O)cc1)N1CCC(Cc2ccccc2)CC1 (configuration not stated)
outcome [4]: inactive
Potency [2]: inactive
Potency [3]: inactive
outcome [5]: inactive [at 25.7 µM]
Potency [6]: inactive
outcome [7]: inactive
outcome [8]: inactive

CNC(=O)Oc1ccc2c(c1)[C@]1(C)CCN(C)[C@@H]1N2C
outcome [4]: inactive
Potency [2]: inactive
Potency [3]: inactive
outcome [5]: inactive
outcome [7]: inactive

N[C@H]1C(O)O[C@H](CO)[C@@H](O)[C@@H]1O (some centres not stated)
Potency [2]: inactive
Potency [3]: inactive

CC(CN(C)C)CN1c2ccccc2CCc2ccccc21 (configuration not stated)
Potency [2]: inactive
Potency [3]: inactive

CCN(CC)CCOC(=O)C1(C2CCCCC2)CCCCC1
outcome [4]: inactive
Potency [2]: inactive
Potency [3]: inactive

CC(=O)O[C@@]12CO[C@@H]1C[C@H](O)[C@@]1(C)C(=O)[C@H](O)C3=C(C)[C@@H](OC(=O)[C@H](O)[C@@H](NC(=O)OC(C)(C)C)c4ccccc4)C[C@@](O)([C@@H](OC(=O)c4ccccc4)[C@H]21)C3(C)C
Potency [2]: inactive

CSc1ccc2c(c1)C(N1CCN(C)CC1)Cc1ccccc1S2 (configuration not stated)
outcome [4]: inactive
Potency [2]: inactive
Potency [3]: inactive

OCCN1CCN(CCCN2c3ccccc3Sc3ccc(Cl)cc32)CC1
Potency [2]: inactive
Potency [3]: inactive

CCN(CC)CCNC(=O)c1c(C)[nH]c(/C=C2\C(=O)Nc3ccc(F)cc32)c1C
Potency [2]: inactive
Potency [3]: inactive

C[C@H](NC(CCc1ccccc1)C(=O)O)C(=O)N1CCC[C@H]1C(=O)O (some centres not stated)
Potency [2]: inactive
Potency [3]: inactive

O=C(O)COc1nn(Cc2ccccc2)c2ccccc12
Potency [2]: inactive
Potency [3]: inactive

NC(CSCC(=O)O)C(=O)O (configuration not stated)
Potency [2]: inactive
Potency [3]: inactive

CCCCN(CCCC)CC(O)c1cc(Cl)cc2c1-c1ccc(Cl)cc1/C2=C/c1ccc(Cl)cc1 (configuration not stated)
Potency [2]: inactive
Potency [3]: inactive

CC(=O)Oc1c(C)c(C)c2c(c1C)CC[C@@](C)(CCC[C@H](C)CCC[C@H](C)CCCC(C)C)O2
Potency [2]: inactive
Potency [3]: inactive

CCOC(=O)c1ccc(O)cc1
Potency [2]: inactive
Potency [3]: inactive

O=c1[nH]c(=O)c2[nH]c(=O)[nH]c2[nH]1
activity, negative = inhibition [2]: -12.4% [at 9.52 µM]
activity change, negative = inhibition [3]: -16.1% [at 9.73 µM]

O=C1O[C@H](CO)[C@@H](O)[C@H](O)[C@H]1O
Potency [2]: inactive
Potency [3]: inactive
